# PubChem BioAssay AID485314 (National Center for Advancing Translational Sciences (NCATS), 2010)
# Among all 340,000 compounds or so, about 4,500 (1.3%) were called active. Not shown: some 5% with an inconclusive outcome. The list comes from a sample in which actives are over-represented; it also holds similar structures and randomly drawn compounds. A number with no mark means an inactive call. The call rests on the fitted dose curve; in most records, active means well fitted inhibition curve with a large enough effect; inconclusive means small, poorly fitted or top-dose-only effect, or another doubt; inactive means no such curve, though single readings can be large or run the other way.
# Biological target: DNA polymerase beta (Homo sapiens) (UniProt P06746)
# Experiment: qHTS Assay for Inhibitors of DNA Polymerase Beta
# Conditions: Pol beta primer extension/strand displacement, fluorescence kinetic; series mostly up to 114 µM; activity change, negative = inhibition: at the top concentration
# Summary of the method: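 Kinetic readout of DNA synthesis with strand displacement by Pol beta. Compound and 10 nM enzyme sit 15 min at room temperature; 50 nM substrate starts the reaction, read immediately and at 10 min.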
# On the % scale 0 is the no-effect control and ±100 the full control effect; potency means the concentration at half of the fitted maximal effect.
SMILES,Potency,"activity change, negative = inhibition"
COc1ccc(CCNC(=O)C(=O)NCC(c2ccco2)S(=O)(=O)c2cccs2)cc1OC (stereo not given),,-9.89%
CCOC(=O)c1c(C)oc2nc(C)nc(N(CC(C)C)CC(C)C)c12,,-0.894%
Cc1cc(=O)oc2cc(OCC(=O)Nc3nnc(C4CC4)s3)ccc12,,0.954%
COc1ccc(C)cc1NC(=O)C(=O)NCCc1sc(-c2cccc(C)c2)nc1C,,1.3%
O=C(O)c1ccc2c(c1)C(=O)N(NC(=O)c1ccc(O)cc1)C2=O,,11.7%
CC1=C(c2ccc(C)cc2)S(=O)(=O)NC1=NCCCN1CCN(c2cc(C)ccc2C)CC1,,0.366%
COc1ccccc1CNc1ccc(-c2nc(-c3ccccc3C)no2)cc1[N+](=O)[O-],,4.87%
Cc1nn2c(=O)cc(COC(=O)c3ccccc3NC(=O)COc3ccccc3C)nc2s1,,32.7%
O=S(=O)(NCC1OCCc2ccccc21)c1ccccc1 (stereo not given),,-16.7%
CCc1ccccc1NC(=O)Cc1ccc(NC(=O)N2CCCCc3ccccc32)cc1,,7.27%
Cc1cccc(N2CCN(S(=O)(=O)c3ccc4[nH]c(=O)c(=O)[nH]c4c3)CC2C)c1 (stereo not given),25.1 µM (active),
COc1ccc(C2CC(c3ccccc3)=NN2C(=O)COC(=O)COc2ccccc2)cc1 (stereo not given),,-1.43%
COc1cc(NC(=O)CN2CCN(S(=O)(=O)c3ccc(Br)cc3)CC2)cc(OC)c1,,2.24%
O=C(c1ccc(C(F)(F)F)cc1)C1CCCN(C(=O)c2csnn2)C1 (stereo not given),,3.97%
C[N+](C)(CCCCCC[N+](C)(C)CCCN1C(=O)c2cccc3cccc(c23)C1=O)CCCN1C(=O)c2cccc3cccc(c23)C1=O,2.38 µM (active),
COc1ccc(Cl)cc1-n1c(CCC(=O)O)ccc1-c1ccc(C)cc1,,-1.45%
CCOc1cc(C2C(C(=O)OC)=C(C)NC3=C2C(=O)c2ccccc23)ccc1O (stereo not given),,-20.1%
Cc1ccc(OCCn2c(CNc3ccccc3C)nc3ccccc32)cc1,,-1.75%
O=C(Nc1ccccc1)c1nnsc1S(=O)(=O)c1ccc(Cl)cc1,44.7 µM (active),
CCOc1ccc(OCC)c(NC(=O)CN(c2ccc(C)cc2)S(=O)(=O)c2c(C)n[nH]c2C)c1,,6.89%
O=C1CCCC(O)=C1N=Nc1ccc2ncsc2c1,35.5 µM (active),
COc1cccc(CN2CCc3nc(SCC(=O)Nc4ccccc4)[nH]c(=O)c3C2)c1,,18.1%
CCOc1ccc(NC(=O)c2c(NC(=O)Cc3ccccc3)sc3c2CCCCC3)cc1,,25.9%
COCCNC(=O)c1ccc2c(c1)N(Cc1cccc(Cl)c1)C(=O)c1ccccc1S2(=O)=O,,-11.6%
CCOc1ccc(NC(=O)CSc2c3c(nc4ccccc24)CCCC3)cc1,,-1.51%

SMILES,Potency,"activity change, negative = inhibition"
CC(C)(C)c1ccc(C(=O)NCC(c2ccc(Cl)cc2)N2CCOCC2)cc1 (stereo not given),,-0.477%
COC(=O)c1ccc(COc2ccc(/C=C/C(=O)c3ccc(OC)c(CSCC(=O)O)c3)cc2OC)cc1,31.6 µM (active),
CCc1nnc(NS(=O)(=O)c2ccc(NC(=S)NC(=O)/C=C/c3cccs3)cc2)s1,89.1 µM (active),
Cc1ccccc1Nc1nnc(SCC(=O)c2cc3ccccc3o2)s1,,-1.02%
CCOC(=O)c1c(C)oc2nc(C)nc(Nc3ccc(CC)cc3)c12,,-0.741%
COc1cc(/C=N/NC(=O)CNC(=O)c2ccncc2)ccc1OC(C)=O,,-0.998%
COc1ccc(CNC(=O)C(Cc2ccccc2)n2cccc2)cc1 (stereo not given),,-10.3%
Cc1cc(Cl)ccc1OCC(=O)N(Cc1ccc(N(C)C)cc1)C1CCS(=O)(=O)C1 (stereo not given),,8.42%
Cc1ccc2nc(COc3ccccc3NC(=O)Nc3ccc(F)c(Cl)c3)cc(=O)n2c1,,2.36%
Cc1cccc(-n2c(C)cc(/C=N\NC(=O)c3cccs3)c2C)c1,,6.08%
Clc1ccc(CSc2nncn3c2cc2occc23)cc1,31.6 µM (active),
O=C(CSC1=Nc2ccccc2C2=NC(CC(=O)NCc3ccco3)C(=O)N12)NCc1ccco1 (stereo not given),39.8 µM (active),
COc1ccccc1NC(=O)COC(=O)Cc1ccc(S(=O)(=O)N2CCCCC2)s1,,-5.94%
O=C(CSc1ncc(CO)n1Cc1ccc(Cl)cc1)NCc1ccc(F)cc1,,21.7%
O=C(COC(=O)c1cnc(Cl)c(Cl)c1)NCc1ccco1,25.1 µM (active),
COc1ccc(-c2nc(Cn3c(=O)cc(C)c4c(C)nn(-c5ccccc5)c43)c(C)o2)c(OC)c1,,-3.95%
Cc1ccccc1OCCOc1ccc([N+](=O)[O-])cc1/C=N/n1cnnc1,,2.22%
COC(=O)C1=C(C)N(c2ccc(Br)cc2)C(=O)/C1=C\c1ccco1,,23.8%
Fc1ccc(C(Nc2ccc(Cl)c(C(F)(F)F)c2)c2nnc(-c3ccccc3)o2)cc1 (stereo not given),,19.5%
O=S(=O)(c1ccccc1)c1nc(-c2ccc(Cl)cc2Cl)oc1N1CCCCC1,,2.22%
Cc1cccc(NC(=O)C2CCN(C(=O)NC3CCCCC3)CC2)c1,,7.66%
O=C1/C(=C\c2ccccc2Cl)SC(=S)N1CCC(=O)N1CCCc2ccccc21,,5.83%
NC(=O)c1ccc(NC(=O)COC(=O)c2ccc([N+](=O)[O-])cc2)cc1,,0.237%
CCOc1ccccc1CNC(=O)Nc1cn(CC(C)C)c(=O)c2ccccc12,,5.13%
Cc1cccc(N2CCN(C(=O)c3oc(=O)c4ccccc4c3-c3ccccc3)CC2)c1C,,7.16%
